A selection: hits, their analogues and other compounds. The true share with any hit is near 10%.
Luciferase inh: Firefly luciferase inhibition profiling of diverse chemical library using quantitative high-throughput screening; Luciferin 4-monooxygenase (Photinus pyralis), P08659; purified P. pyralis luciferase, luminescence, biochemical; Potency, µM (doses to about 115 µM), hits mostly inhibitors; 76,000 compounds, 2.5% hits; also: % is scaled to controls: 0 for no effect and ±100 for the full control effect; nearly all actives have a fitted effect of over 65% in size
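FLuc 10nM, D-luciferin 10uM, ATP 10uM, Mg acetate 10mM, Tris acetate pH 7.5, Tween/BSA; cpd qHTS; enzyme added last; CCD luminescence.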
3T3 cytotox: Cytotoxic Profiling in NIH 3T3 Cell Line of Diverse Libraries Using Quantitative High-Throughput Screening | NIH 3T3 viability, CellTiter-Glo ATP luminescence, 48-72 h | Potency, µM (titrated, usually from 96.7 µM), for the others: top-dose activity change, negative = cytotoxicity, usual class: inhibitors | 94,000 compounds, 4.3% hits | AID 1345082, 2018; also: % is scaled to controls: 0 for no effect and ±100 for the full control effect; nearly all actives have a fitted effect of over 55% in size
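NIH 3T3 cells at 400 cells/well received 23 nL of compound by pintool and were incubated 48 or 72 h at 37 °C. Viability was read as ATP-coupled CellTiter-Glo luminescence.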
NPR1 antag: Natriuretic polypeptide receptor (hNpr1) antagonism - Primary qHTS. Atrial natriuretic peptide receptor 1 (Homo sapiens), P16066. HEK293 hNpr1 GloSensor cGMP, ANP-stimulated luminescence. Potency, µM (top dose mostly 46.3 µM), for inactives: at the highest dose activity change, negative = inhibition, usual class: inhibitors. 76,000 compounds, 1.6% hits; calls by dose curve; also: % is scaled to controls: 0 for no effect and ±100 for the full control effect; nearly all actives have a fitted effect of over 60% in size
Target sequence (P16066 whole entry, looked up): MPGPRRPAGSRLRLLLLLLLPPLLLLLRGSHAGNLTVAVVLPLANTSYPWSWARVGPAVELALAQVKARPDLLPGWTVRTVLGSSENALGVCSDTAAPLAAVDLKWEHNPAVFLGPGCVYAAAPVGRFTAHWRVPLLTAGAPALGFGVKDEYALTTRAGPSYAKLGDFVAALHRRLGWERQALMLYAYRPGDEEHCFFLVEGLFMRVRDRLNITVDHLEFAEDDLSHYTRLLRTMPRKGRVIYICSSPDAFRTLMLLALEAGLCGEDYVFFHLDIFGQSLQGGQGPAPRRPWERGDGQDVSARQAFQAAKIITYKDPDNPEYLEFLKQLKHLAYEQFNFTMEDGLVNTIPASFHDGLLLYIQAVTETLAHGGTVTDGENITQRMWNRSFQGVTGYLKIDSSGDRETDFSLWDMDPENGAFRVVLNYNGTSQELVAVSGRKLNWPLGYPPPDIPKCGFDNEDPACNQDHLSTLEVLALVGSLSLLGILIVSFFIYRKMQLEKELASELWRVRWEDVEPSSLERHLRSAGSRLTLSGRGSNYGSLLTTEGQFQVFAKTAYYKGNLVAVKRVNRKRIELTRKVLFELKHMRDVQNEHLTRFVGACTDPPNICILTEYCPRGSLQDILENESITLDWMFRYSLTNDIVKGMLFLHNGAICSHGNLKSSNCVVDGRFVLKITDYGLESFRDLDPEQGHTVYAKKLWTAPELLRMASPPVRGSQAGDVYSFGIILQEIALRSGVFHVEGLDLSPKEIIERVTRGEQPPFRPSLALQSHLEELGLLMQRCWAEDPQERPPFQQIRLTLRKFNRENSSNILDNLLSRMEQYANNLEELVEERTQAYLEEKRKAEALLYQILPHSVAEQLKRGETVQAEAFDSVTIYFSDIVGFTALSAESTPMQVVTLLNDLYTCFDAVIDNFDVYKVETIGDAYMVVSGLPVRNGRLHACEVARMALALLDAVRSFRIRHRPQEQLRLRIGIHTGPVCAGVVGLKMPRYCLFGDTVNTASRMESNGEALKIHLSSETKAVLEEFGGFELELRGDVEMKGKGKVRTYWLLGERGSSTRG
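Compound pre-incubated 30 min at room temperature on GloSensor-loaded HEK293 cells stably carrying hNpr1 and the pGS-40F cGMP biosensor. Stimulation uses hNppA at 0.1 nM final; luminescence is taken at baseline and 20 min post-agonist.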
HEK cytotox: Cytotoxic Profiling in HEK 293 Cell Line of Diverse Libraries Using Quantitative High-Throughput Screening; HEK 293 viability, ATP luminescence (CellTiter-Glo), 48-72 h; Potency, µM (doses to about 115 µM), inactives show at the top dose activity change, negative = cytotoxicity, hits mostly inhibitors; 94,000 compounds, 6.6% hits; AID 1345083, 2018; also: % is scaled to controls: 0 for no effect and ±100 for the full control effect; nearly all actives have a fitted effect of over 60% in size
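HEK 293 seeded at 250 cells/well receive compound via pintool. After 48 or 72 hr at 37 degree Celsius, 5% CO2 and 95% humidity, CellTiter-Glo is dispensed and luminescence read following 10 min at room temperature.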
GPT2 inhibitor: Primary qHTS assay for inhibitors of Glutamate pyruvate transaminase 2 (GPT2). Alanine aminotransferase 2 (Homo sapiens), Q8TD30. Recombinant GPT2, coupled pyruvate oxidase/HRP Amplex Red fluorescence. Potency, µM (highest dose often 57.7 µM), for the others: at the highest dose activity change, negative = inhibition, hits mostly inhibitors. 100,000 compounds, 0.25% hits. AID 1671188, 2021; also: % is scaled to controls: 0 for no effect and ±100 for the full control effect; nearly all actives have a fitted effect of over 60% in size
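Inhibition is scored from Amplex Red fluorescence generated when pyruvate oxidase and HRP act on pyruvate released by GPT2. Reactions contain 10ng/uL enzyme, 250uM a-KG and 2mM L-alanine and run 30 min at room temperature.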
NPR1 antag cnf: Natriuretic polypeptide receptor (hNpr1) antagonism - Confirmation | Potency, µM (doses to about 57.6 µM), for inactives: at the top dose activity change, negative = inhibition, hits mostly inhibitors | 1,400 compounds, 76% hits | HEK293 hNpr1 cGMP GloSensor luminescence, ANP-stimulated | shares compounds with NPR1 antag | AID 1347044, 2019; calls by dose curve; also: nearly all actives have a fitted effect of over 70% in size
Npr2 selectivity: Natriuretic polypeptide receptor (hNpr2) antagonism - Subtype selectivity assay; 1,400 compounds, 67% hits; shares compounds with NPR1 antag; Potency, µM (top dose mostly 57.6 µM), for inactives: top-dose activity change, negative = inhibition, hits mostly inhibitors; AID 1347046, 2019; HEK293 hNpr2 GloSensor cGMP luminescence, CNP-stimulated; calls by dose curve; also: nearly all actives have a fitted effect of over 70% in size
FLuc inh counter: Natriuretic polypeptide receptor (hNpr1) antagonism - Confirmation firefly luciferase (FLuc) inhibition counterscreen | shares compounds with NPR1 antag | purified FLuc enzyme, luminescence, Km substrate | 1,400 compounds, 0.7% hits | AID 1347047, 2019 | Potency, µM (highest dose often 57.6 µM), for inactives: at the highest dose activity change, negative = inhibition, most hits filed as inhibitors; also: 0% is about no effect
GloSensor cGMP: Natriuretic polypeptide receptor (hNpr1) antagonism - Counterscreen GloSensor control cell line. HEK293 GloSensor cGMP, SNP-stimulated, luminescence. 1,400 compounds, 69% hits. AID 1347051, 2019. shares compounds with NPR1 antag. Potency, µM (top dose mostly 57.6 µM), inactives show top-dose activity change, negative = inhibition, usual class: inhibitors; calls by dose curve; also: % is scaled to controls: 0 for no effect and ±100 for the full control effect; nearly all actives have a fitted effect of over 70% in size
Active calls of the source: *; i = inactive; ? = inconclusive; . = no result shown; [ ] = dose if it differs, or a comment. Unless noted, calls follow the shape of the dose curve; as a rule, active = well fitted curve in the direction sought with a large enough effect; inconclusive = small, poorly fitted or top-dose-only effect, or another doubt; inactive = no such curve, though single readings can be large; an effect the other way counts as inactive or inconclusive. Potency is read from the fitted curve at half-maximal effect.

SMILES	Luciferase inh	3T3 cytotox	NPR1 antag	HEK cytotox	GPT2 inhibitor	NPR1 antag cnf	Npr2 selectivity	FLuc inh counter	GloSensor cGMP
O=C(NCCc1ccccc1)c1ccc2nnc(-c3ccc(F)cc3)n2c1	.	?	.	-24.1%	4.9%	.	.	.	.
COCc1cc(NCCSCc2ccccc2C)ncn1	i	?	11.2µM*	?	-3.4%	21.7µM*	19.3µM*	1.9%	15.3µM*
O=C(CCC1CCCC1)N1CCC(c2noc(COc3ccc(F)cc3)n2)C1 (stereo not drawn)	i	?	10µM*	44.7µM*	-8.2%	10.9µM*	15.3µM*	-7.0%	9.68µM*
CSCC(=O)N[C@H]1CCN2C(=O)N(c3cccc(C(C)=O)c3)C(=O)[C@@H]2C1	i	1.5%[174 µM]	6.5%[70.6 µM]	-0.2%[172 µM]	0.9%[88.5 µM]	.	.	.	.
O=C1N(Cc2ccccc2F)CCOC12CCN(Cc1ccccc1F)CC2	i	-29.8%[138 µM]	-7.5%[70.6 µM]	?	2.2%[88.5 µM]	.	.	.	.
CSc1ccc(-c2ccc3c(c2)C(=O)N2CCN(C(=O)CCC(=O)O)C[C@@H]2C(=O)N3)cc1	?	i	2.6%	i	-6.3%	.	.	.	.
O=C(NC1CCN(c2cc(-c3ccccc3)[nH]n2)CC1)c1cc(Cl)ccc1F	i	?	-21.1%	?	i	-21.6%	-23.4%	2.4%	-19.3%
Cc1noc(C)c1S(=O)(=O)N1CCc2nn(Cc3ccccc3)c(=O)n2CC1	.	-13.5%	.	-2.9%	-10.3%	.	.	.	.
O=C(CCC1CCCC1)NCCc1noc(-c2ccccc2)n1	i	?	?	79.4µM*	-15.8%	?	-25.4%	0.9%	-10.0%
O=C(NCc1cccs1)c1csc(N2CCN(c3ccccc3F)CC2)n1	i	?	-27.6%	?	i	?	?	-2.2%	?
CC(C(=O)NC1CC1)N1C(=O)COc2ccc(C(=O)COc3cccc(Cl)c3)cc21 (stereo not drawn)	i	?	-15.8%	?	-2.5%	.	.	.	.
O=C1COc2ccc(NCCc3ccccn3)nc2CN1Cc1ccc(C(F)(F)F)cc1	i	?	?	?	-6.9%	?	?	2.3%	?
COc1ccc(C(=O)N2C[C@@H](CO)[C@H](NC(=O)c3ccccc3)C2)c(OC)c1	.	-23.4%	.	?	-2.6%	.	.	.	.
COc1ccc(C(=O)N2CCC3(CC2)N=C(c2ccc(Br)cc2)NO3)cc1	i	-23.3%	10µM*	?	i	12.2µM*	13.7µM*	0.9%	9.68µM*
CCc1noc(CC2CCOC3(CCN(S(=O)(=O)c4ccc(C(C)C)cc4)CC3)C2)n1 (stereo not drawn)	i	?	10µM*	?	-9.8%	17.2µM*	19.3µM*	-2.4%	12.2µM*
CN(Cc1cccnc1)c1nc2c(c(=O)[nH]1)CCN(Cc1ccc(Cl)cc1F)CC2	i	?	11.2µM*	?	?	15.3µM*	17.2µM*	3.8%	9.68µM*
COc1ccc(CN2C[C@@H](F)[C@@H](OCc3nc4ccc(C(F)(F)F)cc4[nH]3)C2)cn1	i	?	31.6µM*	?	?	28µM*	31.4µM*	-12.1%[86.2 µM]	?
O=C(c1cccc(Cl)c1)N1CCCC(c2nn(-c3ccccn3)c(=O)[nH]2)C1 (stereo not drawn)	.	-8.8%	.	i	i	.	.	.	.
O=C1COc2ccc(NCCOc3ccccc3)nc2CN1Cc1ccccc1F	i	?	22.4µM*	?	-20.0%[88.5 µM]	31.4µM*	35.3µM*	2.5%[86.2 µM]	31.4µM*
O=C(NCc1ccccc1Cl)c1csc(N2CCN(c3ccc(F)cc3)CC2)n1	i	?	11.2µM*	?	i	21.7µM*	21.7µM*	-6.8%	19.3µM*
COc1ccc(C2(C(=O)N3CCC[C@H]3c3nc(-c4ccccc4Cl)no3)CC2)cc1	i	?	10µM*	?	i	21.7µM*	21.7µM*	0.0%	24.3µM*
Cc1ccsc1C(=O)N1CCN(C(=O)c2nnn3c2COC(c2ccccc2)C3)CC1 (stereo not drawn)	i	-16.8%	-14.0%	?	-21.0%	.	.	.	.
CN1C[C@H]2CN(Cc3c[nH]c4ccccc34)CCN2C1=O	?	?	-5.3%[70.6 µM]	-28.9%[230 µM]	i	.	.	.	.
CC(C)C(=O)N1CCCN(c2ccnc3ccnn23)CC1	.	?	.	-15.3%[172 µM]	?	.	.	.	.
CCOC(=O)C1CCN(C(=O)c2cc(-c3cccnc3)nc3c2cnn3C)CC1	.	-11.7%	.	-6.9%	0.7%	.	.	.	.
O=C(c1ccc2nnc(-c3cc(F)ccc3F)n2c1)N1CCOCC1	.	-11.5%	.	3.6%	-1.3%	.	.	.	.
CC1=C[C@@H](CN(C)Cc2cccnc2)[C@H](C(C)C)C[C@H]1Cc1nnc(-c2ccc([N+](=O)[O-])cc2)o1	i	15.8µM*	20µM*	22.4µM*	i	15.3µM*	17.2µM*	0.8%	12.2µM*
O=C(C[C@@H]1CCNC[C@@H]1Cc1cc(CSc2ccccc2)on1)NCCN1CCOCC1	i	i	3.8%	1.5%	-5.0%	.	.	.	.
O=C(Cc1ccc(Cl)cc1)NC1CCN(CCn2nc3n(c2=O)CCCC3)C1 (stereo not drawn)	.	i	.	i	.	.	.	.	.
CN(C(=O)C1(c2ccc(Cl)cc2)CCOCC1)C1CCc2ccccc21 (stereo not drawn)	.	?	.	?	2.1%	19.3µM*	9.68µM*	5.5%	6.4%
